Consider 99 compounds from PubChem BioAssay AID1063 (University of Pittsburgh Molecular Library Screening Center, 2008).

Among all 200,000 compounds or so, about 18,000 (9%) were called active. The list comes from a sample in which actives are over-represented; it also holds similar structures and randomly drawn compounds. Unmarked numbers belong to inactive results. Rule as the data show it: active = inhibition above about 50%; inactive = the rest.

This experiment in a line: antileishmanial activity against promastigotes – primary screen (AID 1063).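 Also: promastigotes grown with compound for 44 hours at 28 °C.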 The settings on record: Leishmania major promastigotes, resazurin fluorescence viability; at 10 µM; active compounds read high. Background: Alamar Blue is a resazurin reagent that responds to reducing activity.
As to `Cc1nc2nc[nH]n2c(=O)c1C/C=C/c1ccccc1`, the inhibition was -0.45%.
In the case of `CC1(C)C2CC=C(/C=N/NC(=O)c3ccc(Cl)cc3)C1C2` (centres undefined) it was 96% (active); in that of `CCNC(=O)N1c2ccccc2Sc2ccccc21`, 4.94%.
In the case of `O=C(CCc1ccccc1)NCCc1cccs1` it was -9.15%; in that of `CC(C)N1CCC(N2CCN(Cc3cccnc3)CC2CCO)CC1` (centres undefined), -2.03%.
In the case of `CCOCCCn1c(NN)nc2ccccc2c1=O`, the inhibition was -5.56%.
The figure for `Cn1c2ccccc2c2c(C(=O)N3CCN(c4ccc(F)cc4)CC3)cn(C3CCCC3)c(=O)c21` is 99.4% (active).
In the case of `CCc1nnc(NC(=O)CCN(c2ccc(C)cc2)S(=O)(=O)c2ccccc2)s1` it was 71.3% (active).
The figure for `COc1ccc(-c2cc(-c3ccc(N)cc3)nc(N)c2C#N)cc1OC` is -6.13%.
`CC(=O)Cn1ncc(N2CCOCC2)c(Br)c1=O`: the inhibition is 5.25%.
The figure for `CCCCc1nc2ccccc2c(NC(=O)CN2CCN(C)CC2)c1CCC` is 32.8%.
In the case of `O=C(C1CCN(S(=O)(=O)c2cccs2)CC1)N1CCCCCC1` it was -2.87%.
In the case of `CCOC(=O)C1CCN(C(=O)C2(NC(=O)Nc3cccc(F)c3)CCCCC2)CC1` it was -15.2%; in that of `CC(NC(=O)Nc1ccccc1)C(c1cccs1)N1CCN(c2ccccc2)CC1` (centres undefined), -1.95%; in that of `COc1ccccc1N1CCN(C(=O)c2cc3c(-c4ccc(Cl)cc4)nn(C)c3s2)CC1`, 60.4% (active).
In the case of `CCCn1nc(C(=O)N2CCCc3ccccc32)c2ccccc2c1=O`, the inhibition is 26.1%.
In the case of `Cc1cc(C)c(S(=O)(=O)N2CCOCC2)cc1C` it was 0.43%.
The figure for `CC1(C)CC(CC(=O)O)C(=O)O1` (centres undefined) is -2.75%; for `CCC(C)NC(=O)c1ccc(N2CCC3(CC2)OCCO3)c([N+](=O)[O-])c1` (centres undefined) it is -0.6%; for `CCOc1cc(C2C(C(=O)OC(C)C)=C(C)NC3=C2C(=O)CCC3)cc([N+](=O)[O-])c1O` (centres undefined) it is 8.32%.
The figure for `COc1ccccc1OCCNc1cc(N2CCOCC2)ccc1[N+](=O)[O-]` is 2.32%; for `COc1ccc(N(CC(=O)N/N=C/c2cccs2)S(=O)(=O)c2ccc(OC)c(OC)c2)cc1` it is 3.63%.
As to `COc1cccc(NC(=O)CC2C(=O)NCCN2C(=S)Nc2ccc(F)cc2)c1` (centres undefined), the inhibition was -2.74%.
On to `COc1ccc(N2CCN(C(=S)Nc3ccc(S(N)(=O)=O)cc3)CC2)cc1`, for which the inhibition is -7.62%.
In the case of `CC(C)n1c(O)c(N=Nc2ccccn2)c2ccccc21` it was 56.6% (active); in that of `C/C(CC(=O)Nc1cccc(C(F)(F)F)c1)=N\NC(=O)C(=O)NCC(C)C`, -8.72%.
With `O=C(c1cccc(S(=O)(=O)N2CCOCC2)c1)N1CCOCC1`, the inhibition was -2.4%.
The figure for `Cc1cccc(C2c3[nH]c4ccccc4c3CCN2C(=O)c2cc(-c3cccn3C)n[nH]2)n1` (centres undefined) is 70.9% (active); for `c1ccc(CSCCc2ccncc2)cc1` it is 1.66%; for `O=C(NNC(=O)C1C2CCC(C2)C1C(=O)O)c1ccc(Cl)cc1` (centres undefined) it is -5.41%.
The figure for `O=C(c1cn(-c2ccccc2)nc1-c1cc2ccccc2oc1=O)N1CCOCC1` is -2.51%; for `O=c1cc(CO)oc(C(Nc2cccc(C(F)(F)F)c2)c2ccccn2)c1O` (centres undefined) it is 2.74%; for `O=S(=O)(Nc1ccccn1)c1cccc(S(=O)(=O)c2ccc(Cl)cc2)c1` it is -10.8%.
Take `CCOC(=O)C1=C(CN2CCc3ccccc32)NC(=O)NC1c1cccc([N+](=O)[O-])c1` (centres undefined): the inhibition was 82.8% (active).
Turning to `CCOC(=O)N1CCN(Cc2nc(N)nc(Nc3ccc(C)cc3)n2)CC1`, the inhibition is 3.79%.
In the case of `CCOC(=O)c1sc(NC(=O)CCN2CCOCC2)c(C(=O)OCC)c1C` it was 7.86%.
The figure for `CCC(C)NC(=O)c1nn(C)c(=O)c2ccccc12` (centres undefined) is 0.91%; for `COc1ccc(NC(=O)c2cccc(NC(=O)c3ccco3)c2)c(OC)c1` it is 99.3% (active); for `COC(=O)C1=C(C)N(C)C(=S)NC1c1ccccc1` (centres undefined) it is -3.63%.
The figure for `CCOc1cc(NC(=O)CCl)c(OCC)cc1NC(C)=O` is 5.77%; for `CCc1nc(C)cn1S(=O)(=O)c1cc(OC)c(C)cc1C` it is 67.1% (active).
As to `O=C(Nc1cn(-c2ccccc2)nc1-c1ccccc1)c1ccccc1`, the inhibition was 82.8% (active).
In the case of `CC1(C)C(c2cccs2)=[N+]([O-])C2(CCCCC2=O)N1O` (centres undefined) it was -6.22%; in that of `O=C(c1c(Cl)nc2sccn12)N1CCCc2ccccc21`, -2.07%; in that of `COc1ccc(S(=O)(=O)N2CCOCC2)cc1C(=O)Nc1nc2ccccc2s1`, -3.71%.
In the case of `COCCNC(=S)N(Cc1cccnc1)Cc1ccc(OC)c(OC)c1` it was 1.16%.
`COCCCNC(NC(=O)c1ccc(OC)cc1)C(Cl)(Cl)Cl` (centres undefined): the inhibition was -5.56%.
In the case of `O=C(O)/C=C/c1cn(-c2ccccc2)nc1-c1cccs1` it was -2.18%.
In the case of `Cn1cc(CN2CCCCC2c2ccccn2)c(-c2ccc3c(c2)OCCO3)n1` (centres undefined) it was -2.73%; in that of `COc1ccc(CCN=C2SCC(=O)N2Cc2ccccc2)cc1OC`, 20.8%; in that of `C=C1C2C[C@H](O)C(C)(C)[C@@]2(O)[C@H](O)C[C@]23C[C@@](C)(O)[C@H](CC[C@H]12)[C@H]3O` (some centres undefined), -5.47%.
The figure for `COC(=O)c1sc2[nH]c(=S)n(N)c(=O)c2c1C` is -7.2%.
In the case of `Cc1c(/C=N\NC(=O)c2cc3ccccc3o2)c2ccccc2n1C`, the inhibition was 9.72%.
The figure for `c1ccc2cc3c(NCCN4CCOCC4)ccnc3cc2c1` is 100% (active).
`CCOC(=O)CN/C=C(\C#N)c1ccc(F)cc1`: the inhibition is -7.97%.
In the case of `O=C1/C(=C/c2cccs2)CCC1C1CCCC1` (centres undefined), the inhibition was -9.7%.
Take `COc1ccc(OCCCON2C(=O)c3ccccc3C2=O)cc1`: the inhibition is -2.83%.
In the case of `CNc1nccc(-c2ccc(Cl)cc2)c1C#N` it was -6.29%.
The figure for `CCCCCc1nnc(NC(=O)c2ccc(=O)n(C)n2)s1` is 1.57%; for `CCn1c(-c2ccncc2)n[nH]c1=S` it is -0.2%.
The figure for `CC1CC(C)CN(C/C=C/c2ccccc2[N+](=O)[O-])C1` (centres undefined) is 83.9% (active); for `CN1CCN(CCCCOc2ccccc2-c2ccccc2)CC1` it is 44.5%.
Regarding `COc1ccc(CNC(=O)CN2CCC(n3nnc4cc(F)ccc43)CC2)cc1`, the inhibition was 2.66%.
In the case of `Cc1nc2ccc(C(=O)N3CCN(c4ccccc4)CC3)cc2s1` it was -9.02%.
The figure for `CCOC(=O)c1c(C2CC2)csc1NC(=O)CSCc1c(C)noc1C` is 100% (active); for `CCN(C(=O)CSc1nc2ccccc2n1CC)C1CCS(=O)(=O)C1` (centres undefined) it is -3.23%.
On to `COc1ccccc1NC(=O)C1=C(C)NC(=O)NC1c1ccc(C)s1` (centres undefined), for which the inhibition was 5.44%.
In the case of `CC(C)N(Cc1ccccc1)C(=O)COC(=O)c1cnccn1`, the inhibition is -4.04%.
With `N=c1n(Cc2ccc(Cl)cc2)c2ccccc2n1CC(O)c1ccco1` (centres undefined), the inhibition is 85.3% (active).
The figure for `O=C(Nc1ccc(N2CCN(C(=O)C3CC3)CC2)cc1)c1cccs1` is -2.42%; for `O=C(/C=C/c1ccc(Cl)cc1)Nc1ccc(Br)cn1` it is 0.77%; for `O=C(COc1ccccc1F)NNC(=O)c1ccc(N2CCCCC2)c([N+](=O)[O-])c1` it is -1.27%.
In the case of `COc1cc(OC)c(C(=O)OCC(=O)N2CC(=O)Nc3ccccc32)cc1OC` it was -4.64%.
The figure for `Cc1ccc(S(=O)(=O)NNC(=O)Nc2cccc3ccccc23)cc1` is 34.5%.
In the case of `Cc1ccc(NC(=O)NNC(=O)c2sccc2-n2cccc2)cc1`, the inhibition was -8.12%.
Consider `COc1cc(/C=N\NC(=O)c2nonc2N)c(OC)cc1Br`, for which the inhibition is -4.69%.
In the case of `COc1ccc2ccccc2c1CNCc1ccccn1` it was 52.1% (active); in that of `COc1ccc(N2CCN(C(=O)/C(C#N)=C/c3ccccc3)CC2)cc1`, 6.39%; in that of `O=c1cc(N2CCCCC2)c(-c2ccccc2)nn1Cc1cccc(F)c1`, 16.7%.
The figure for `CCC1(CC)NC(=O)N(Cc2nc3ccccc3s2)C1=O` is -8.89%.
The figure for `CCC(C)NCC(=O)Nc1ccc([N+](=O)[O-])cc1C(=O)Nc1ccccc1F` (centres undefined) is 11.7%; for `COc1ccc(CNCCCO)cc1OC` it is -3.13%.
Regarding `O=[N+]([O-])c1cccc(/C([O-])=C(/C(=S)Nc2ccccc2F)[n+]2ccccc2)c1`, the inhibition was -0.54%.
Consider `O=S(=O)(O)c1nc2ccccc2n1Cc1ccc(Cl)cc1`, for which the inhibition is -5.39%.
The figure for `O=C(Nc1nc2ccc([N+](=O)[O-])cc2s1)c1ccc(S(=O)(=O)N2CCCc3ccccc32)cc1` is 100% (active).
The figure for `COc1cccc(CNC(=O)Cc2csc(Nc3nc(=S)[nH]c4ccccc34)n2)c1` is 2.33%; for `Cc1nonc1NC(=O)CSc1nc2ccccc2cc1C#N` it is 1.85%.
In the case of `N=c1c2c3c(sc2ncn1N)CCCC3` it was -4.1%; in that of `Cc1cccc(NC(=S)NC(=O)c2ccc(Br)o2)c1`, -3.34%.
On to `CCOc1c(CNCc2ccc(C(=O)O)cc2)cccc1OC`, for which the inhibition is -5.92%.
In the case of `CCOC(=O)c1ccc(NC(=O)CSc2nnc(COc3ccccc3OC)n2C)cc1` it was 89% (active); in that of `CC(Sc1nnnn1C)C(=O)NC(=O)NC1CCCCC1` (centres undefined), -2.91%; in that of `Fc1cc(Br)ccc1NC(=S)Nc1cccnc1`, 5.1%.
The figure for `O=C(C1CCCO1)N1CCN(C(=S)NC2CC2)CC1` (centres undefined) is -5.96%; for `CNC(=O)COC(=O)c1cc(-c2ccc(OC)cc2)nc2ccccc12` it is 6.03%.
The figure for `COc1cccc(OCCCN2CCCCCC2)c1` is 91.6% (active); for `Cc1nnc(N/N=C/C2CC=CCC2)[nH]c1=O` (centres undefined) it is -5.21%.
Regarding `Cc1ccc(Nc2nc(CSc3nnc(-c4ccncc4)n3-c3ccccc3C)cs2)cc1`, the inhibition is 28.5%.
`O=C(c1ccc(Cl)cc1)c1ccc(OCC(O)CN2CCCCC2)cc1` (centres undefined): the inhibition was 99.2% (active).

The term inhibition denotes the drop in the measured response relative to a control, in per cent.
